Screens from PubChem BioAssay.
MLLE-PAM2 inh: inhibitors of PABP1 MLLE–PAM2 peptide binding, primary screen, biochemical, fluorescence polarization, FITC-PAM2, GST-MLLE; Polyadenylate-binding protein 1 (Homo sapiens), P11940; inhibition, % at 20 µM; 360,000 compounds, 0.36% hits; AID 588489, 2011; in the data active = inhibition above about 35%, passing the limit was not always enough
eIF4H inh: human eIF4H binding inhibitors, primary screen, translation initiation inhibitor project, biochemical, uHTS, fluorescence polarization; Eukaryotic translation initiation factor 4H (Homo sapiens), Q15056; eIF4H fluorescence polarization binding assay; inhibition, % at 35 µM; 290,000 compounds, 0.94% hits;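 also: calls also rest on retests at 20 µM and on dose response follow-up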
PABP polyA inh: PABP poly(A) RNA binding inhibitors, primary screen, biochemical, fluorescence polarization, uHTS; calls only at 35 µM; 290,000 compounds, 1% hits;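 also: calls also rest on retests at 20 µM and on dose response follow-up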
eIF4E-4G inh: eIF4E–eIF4G protein interaction inhibitors, primary screen, biochemical, uHTS, TR-FRET, eIF4GI fragment. Eukaryotic translation initiation factor 4E (Mus musculus) + Eukaryotic translation …. TR-FRET eIF4E-eIF4GI(517-606) binding, 2 h. inhibition, % at 21.7 µM. 220,000 compounds, 0.37% hits. AID 782, 2007;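 active = inhibition above about 30%, limit read from the data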
PERK inh: block of dimerizer-induced PERK translation repression, primary screen, PERK inhibitor project, CHO PERK-DD cells, SEAP luminescence, HTS | CHO PERK-DD fusion, SEAP luminescence translation reporter | AID 1416, 2008 | inhibition, % at 5.6 µM | 220,000 compounds, 0.17% hits;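 active = inhibition above the mean inhibition of all tested compounds plus 3 SD, set separately per screening campaign, cut at about 2.9% in these data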;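 also: PERK kinase domain activated by AP20187 dimerizer at 100 nM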
Hits are given with their value; – = inactive; ? = inconclusive; · = no result shown; + = active, no number; [ ] = dose if it differs, or a comment. Shown are actives, neighbours in structure and some others; about 1.6% of the full set was active somewhere. Unless noted, no rule for the calls is given here.

SMILES	MLLE-PAM2 inh	eIF4H inh	PABP polyA inh	eIF4E-4G inh	PERK inh
Cc1cnc2c(N)cc(C)c(C)c2c1	–	·	·	·	·
COc1cc(C2C(C#N)=C(N)N(c3cccnc3)C3=C2C(=O)CCC3)ccc1O (centres undefined)	–	51	+	–	–
O=C(O)CN1C(=O)/C(=C\c2cc(Br)ccc2OCc2ccc(Cl)cc2Cl)SC1=S	–	88	+	·	·
CC(C)Oc1ccc(C(=O)NC2=NCCS2)cc1	40	–	–	–	–
CC(=O)OCC1OC(n2c(-c3ccc(Cl)cc3)ccc(C#N)c2=S)C(OC(C)=O)C(OC(C)=O)C1OC(C)=O (centres undefined)	–	·	·	·	·
COc1cc(Cl)c(C)cc1NC(=O)CSc1sc2c(O)cc(=O)[nH]c2c1C#N	–	70.6	+	·	·
CC(C)NC(=O)c1ccc(CN2CCC(Cc3ccccc3)CC2)cc1	–	–	–	·	·
COc1cccc(/C=C2\SC(=O)N(CC(=O)NC3C=CS(=O)(=O)C3)C2=O)c1 (centres undefined)	41.5	–	–	·	·
Cc1cc(C)n(C(=O)c2ccc([N+](=O)[O-])cc2Cl)n1	–	–	–	·	·
CCCCn1c(-c2cccs2)nc2nc3ccccc3nc21	–	–	–	–	–
COc1ccc(CNC(=O)CN(Cc2ccc(Cl)cc2)C(=O)c2csnn2)cc1	35.8	–	–	·	·
C/C(=N\NC(=S)Nc1cccc(C)c1)c1ccccc1	40	–	–	–	–
CC(=O)c1cccc(CN2CCC(C(=O)Nc3cccc(-c4ccn[nH]4)c3)CC2)c1	–	–	–	·	·
COc1cc(/C=C(\C#N)C(=O)NCC2CCCO2)ccc1O (centres undefined)	–	+	+	–	–
CN1CCc2c(sc3c2C(=O)NC(c2ccccc2)N3)C1 (centres undefined)	–	63.3	+	–	–
COC(=O)c1ccsc1NS(=O)(=O)c1ccccc1	–	–	–	·	·
Cc1ccc(O)c(C=Nc2ccc3[nH]ncc3c2)c1	–	68	+	–	–
CC(=O)c1c(Cl)nc2ccc(Br)cc2c1-c1ccccc1	–	–	–	·	·
Cc1cc(C)n2nc(C(=O)OCC(=O)c3ccccc3Cl)nc2n1	–	·	·	·	·
COc1ccc(/C=C/C(=O)OCC(=O)Nc2cc(S(=O)(=O)N(C)C)ccc2Cl)cc1	–	–	–	–	–
CCc1ccc(-n2c(SCC(=O)N3Cc4ccccc4CC3C(=O)O)nnc2-c2ccncc2)cc1 (centres undefined)	–	–	–	–	3.4
Cc1nnc(NC(=O)c2sc3ccccc3c2Cl)s1	–	–	–	–	–
COc1ccc(SC[C@H](C)CN2CC[C@H](C(C)(C)C)CCC2=O)cc1	40.2	·	·	·	·
O=C(NC(=S)NCCC1=CCCCC1)c1cccnc1	–	–	–	–	–
Cn1c(=O)c2ncn(CC(=O)NC3CCCCCC3)c2n(C)c1=O	–	–	+	–	–
SMILES	MLLE-PAM2 inh	eIF4H inh	PABP polyA inh	eIF4E-4G inh	PERK inh
COc1ccc(C(=O)COC(=O)c2cccnc2Cl)c(OC)c1	–	58.7	–	–	–
COc1cc(C(=O)NC2=NCCS2)cc(OC)c1OC	–	–	–	–	–
O=C(O)c1ccc2c(=O)n3c(nc2c1)/C(=C/c1ccccc1OC(F)F)CC3	–	–	–	·	·
Cc1cc(C)c2c(N)c(C(=O)Nc3ccc(C)c(C)c3)sc2n1	–	–	–	·	·
O=C(NCC1CCCO1)c1cc2cc(Cl)ccc2[nH]1 (centres undefined)	–	–	–	·	·
CCCn1c(C)cc(C(=O)COc2ccc(C)nc2[N+](=O)[O-])c1C	–	69.0	+	–	–
O=C1CC(=O)N(Cc2ccco2)C(=O)N1	–	?	–	31.3	–
Cn1cnc([N+](=O)[O-])c1S(=O)(=O)Oc1cccc2ccccc12	–	·	·	·	·
NS(=O)(=O)c1ccc(N/N=C/c2ccc(O)c(O)c2O)c([N+](=O)[O-])c1	42.4	95.8	–	78.3	–
O=C(NCCc1c[nH]c2ccccc12)OCCCCOC(=O)NCCc1c[nH]c2ccccc12	–	·	·	·	·
CCCC(=O)OCC(=O)Nc1ccc2[nH]c(=O)[nH]c2c1	–	–	–	–	–
CC(C)Cc1nnc(NC(=O)c2cc3c(s2)CCC3)s1	–	54.2	–	–	–
CN1/C(=C\C=C(/C#N)C(=O)Nc2ccccc2F)C(C)(C)c2ccccc21	–	–	+	–	–
Cc1cc(O)ccc1Nc1nc2ccccc2nc1Nc1ccc(O)cc1C	–	24	+	–	–
Cc1[nH]c2ccccc2c1SCC(=O)O	–	–	–	–	–
O=C(Nc1ccc(-n2nncc2-c2ccco2)cc1)c1cc2ccccc2oc1=O	–	60.9	–	–	–
CCC1(c2ccc(OC)cc2)NC(=O)N(CC(=O)c2ccc3c(c2)OCCO3)C1=O (centres undefined)	–	·	·	·	·
CSC(=Nc1ccccc1)Nc1ccccc1	–	–	–	–	2.9
CC(C)c1ccc(NC(=O)CSc2nc(=O)n(CCCN3CCOCC3)c3c2CCCC3)cc1	–	·	·	·	·
NNc1nc2sc3c(c2c(=O)[nH]1)CCc1ccccc1-3	–	101	+	–	–
CC(Cc1ccccc1)C(=O)N[C@@H](CO)Cc1ccccc1 (some centres undefined)	–	+	+	–	–
CC1Cc2ccccc2N1C(=O)C(C)n1cc(C(F)(F)F)cc(Cl)c1=O (centres undefined)	–	·	·	·	·
Cc1ccc(-c2nnc(SCC(=O)n3c4c(c5ccccc53)CCCC4)o2)cc1	·	–	–	–	3.0
COc1cc2c(C#N)c(N3CCOCC3)nc(N)c2c(N)n1	–	–	–	–	–
CCc1cccc(OCC(=O)Nc2cc(S(=O)(=O)N3CCOCC3)ccc2N2CCCC2)c1	–	–	–	·	·
O=C1OCC/C1=C\OCCCO/C=C1\CCOC1=O	–	–	–	85.8	–
CCOc1ccc(C(=O)NCC(=O)NNC(=O)CN(C)S(=O)(=O)c2ccc(Cl)cc2)cc1	–	·	·	·	·
CCOC(=O)CNC(=O)CSc1nc(-c2cccc(C)c2)ns1	41.1	–	–	–	–
Cc1cc(C)n(CC(=O)NNC(=O)COc2ccc(Br)cc2F)n1	101.4	·	·	·	·
